# hNpr1 antagonist = blocks ANP-stimulated signaling of human Npr1 receptor; Potency, µM (doses to about 46.3 µM), for the others: top-dose activity change, negative = inhibition, usual class: inhibitors; P16066; AID 1347048; HEK293 hNpr1 GloSensor cGMP, ANP-stimulated luminescence; 76,000 tested, 1.6% active; calls by dose curve; note: % is set by controls: 0 for no effect and ±100 for the full control effect; nearly all actives have a fitted effect of over 60% in size
# Target sequence (P16066 whole entry, looked up): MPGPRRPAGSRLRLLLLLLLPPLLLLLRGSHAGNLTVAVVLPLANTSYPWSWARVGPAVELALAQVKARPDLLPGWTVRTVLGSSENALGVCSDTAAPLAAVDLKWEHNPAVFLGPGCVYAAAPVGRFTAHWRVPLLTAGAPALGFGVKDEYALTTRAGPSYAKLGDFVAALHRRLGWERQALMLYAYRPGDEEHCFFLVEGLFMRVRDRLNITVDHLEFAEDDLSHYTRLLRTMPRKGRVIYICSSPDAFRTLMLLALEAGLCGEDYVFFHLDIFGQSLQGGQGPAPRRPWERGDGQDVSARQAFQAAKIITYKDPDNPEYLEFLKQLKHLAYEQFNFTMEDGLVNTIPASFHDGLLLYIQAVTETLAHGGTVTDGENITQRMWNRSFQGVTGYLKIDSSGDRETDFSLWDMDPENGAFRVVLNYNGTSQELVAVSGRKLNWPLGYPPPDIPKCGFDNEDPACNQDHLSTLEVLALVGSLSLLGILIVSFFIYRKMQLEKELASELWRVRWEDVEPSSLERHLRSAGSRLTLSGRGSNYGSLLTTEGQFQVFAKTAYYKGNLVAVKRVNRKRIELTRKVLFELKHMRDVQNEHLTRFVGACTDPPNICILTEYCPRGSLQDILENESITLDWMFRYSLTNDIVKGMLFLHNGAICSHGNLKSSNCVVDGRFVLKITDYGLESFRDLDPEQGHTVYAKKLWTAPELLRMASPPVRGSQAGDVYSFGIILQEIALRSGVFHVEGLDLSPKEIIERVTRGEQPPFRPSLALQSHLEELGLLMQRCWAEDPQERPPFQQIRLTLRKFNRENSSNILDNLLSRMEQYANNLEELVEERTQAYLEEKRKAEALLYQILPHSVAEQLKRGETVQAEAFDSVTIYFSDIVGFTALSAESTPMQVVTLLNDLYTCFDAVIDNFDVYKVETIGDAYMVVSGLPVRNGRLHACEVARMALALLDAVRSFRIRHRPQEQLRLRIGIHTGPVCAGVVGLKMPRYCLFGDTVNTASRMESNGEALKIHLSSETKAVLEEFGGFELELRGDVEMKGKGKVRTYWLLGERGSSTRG
#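 HEK293 cells stably expressing human Npr1 and cGMP GloSensor pGS-40F, loaded 2 h with 2% GloSensor reagent, given compound 30 min at room temperature. Luminescence read before and 20 min after 0.1 nM hNppA.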
# 3T3 cytotox = kills NIH 3T3 cells; 94,000 tested, 4.3% active; Potency, µM (doses to about 96.7 µM), for inactives: at the top dose activity change, negative = cytotoxicity, hits mostly inhibitors; NIH 3T3 viability, CellTiter-Glo ATP luminescence, 48-72 h; AID 1345082; note: % is set by controls: 0 for no effect and ±100 for the full control effect; nearly all actives have a fitted effect of over 55% in size
#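 Cytotoxicity was measured by CellTiter-Glo ATP luminescence after 48 or 72 h compound exposure at 37 °C. Mouse NIH 3T3 fibroblasts were seeded at 400 cells/well and dosed by 23 nL pin transfer.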
# FLuc inh = inhibitors of firefly (Photinus pyralis) luciferase. Potency, µM (series often up to 115 µM), actives largely listed as inhibitors. purified P. pyralis luciferase, luminescence, biochemical. 76,000 tested, 2.5% active. P08659; note: % is set by controls: 0 for no effect and ±100 for the full control effect; nearly all actives have a fitted effect of over 65% in size
#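 Inhibitors were tested against purified firefly luciferase in a biochemical, low-substrate format (both substrates at 10uM) and luminescence measured with a CCD imager.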
# HEK293 tox = cytotoxic compounds in HEK 293 cells. HEK 293 viability, ATP luminescence (CellTiter-Glo), 48-72 h. Potency, µM (highest dose often 115 µM), for the others: at the top dose activity change, negative = cytotoxicity, most hits filed as inhibitors. 94,000 tested, 6.6% active; note: % is set by controls: 0 for no effect and ±100 for the full control effect; nearly all actives have a fitted effect of over 60% in size
#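 qHTS cytotoxicity; HEK 293, 250 cells/well; compound pinned; 48 or 72 hr, 37 degree Celsius, 5% CO2, 95% humidity; CellTiter-Glo, 10 min RT; luminescence (ATP).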
# Npr1 antag conf = confirmation of human Npr1 natriuretic peptide receptor antagonists; shares compounds with hNpr1 antagonist; HEK293 hNpr1 cGMP GloSensor luminescence, ANP-stimulated; Potency, µM (doses to about 57.6 µM), for the others: at the top dose activity change, negative = inhibition, usual class: inhibitors; 1,400 tested, 76% active; calls by dose curve; note: nearly all actives have a fitted effect of over 70% in size
# NPR2 antag = hNpr2 antagonism, selectivity versus Npr1 | shares compounds with hNpr1 antagonist | AID 1347046 | 1,400 tested, 67% active | Potency, µM (highest dose often 57.6 µM), for the others: at the top dose activity change, negative = inhibition, usual class: inhibitors | HEK293 hNpr2 GloSensor cGMP luminescence, CNP-stimulated; calls by dose curve; note: nearly all actives have a fitted effect of over 70% in size
# FLuc counter = inhibits firefly luciferase, false Npr1 antagonist flag | shares compounds with hNpr1 antagonist | purified FLuc enzyme, luminescence, Km substrate | Potency, µM (series often up to 57.6 µM), without a hit: top-dose activity change, negative = inhibition, usual class: inhibitors | 1,400 tested, 0.7% active | AID 1347047; note: 0% is about no effect
# GloSensor cGMP = control cell line activity, Npr1 antagonist counter-screen | 1,400 tested, 69% active | shares compounds with hNpr1 antagonist | Potency, µM (top dose mostly 57.6 µM), inactives show top-dose activity change, negative = inhibition, usual class: inhibitors | AID 1347051 | HEK293 GloSensor cGMP, SNP-stimulated, luminescence; calls by dose curve; note: % is set by controls: 0 for no effect and ±100 for the full control effect; nearly all actives have a fitted effect of over 70% in size
# Numbers without * were called inactive; i = inactive; ? = inconclusive; nt = not tested or not shown; [ ] = another dose, or the depositor's remark. In the library only some 11% were active in any assay of this set; here they are far more common. Unless noted, calls come from the whole dose curve; as a rule, active = well fitted curve in the direction sought with a large enough effect; inconclusive = small, poorly fitted or top-dose-only effect, or another doubt; inactive = no such curve, though single readings can be large; an effect the other way counts as inactive or inconclusive. Potency is the fitted concentration of half-maximal effect.
SMILES,hNpr1 antagonist,3T3 cytotox,FLuc inh,HEK293 tox,Npr1 antag conf,NPR2 antag,FLuc counter,GloSensor cGMP
O=C1NCCCN1C1CCN(Cc2cccc3ccccc23)CC1,-10%[70.6 µM],-23%[138 µM],i,?,nt,nt,nt,nt
COc1ccc(OC)c(CN2CCCn3nc(C)c(-c4ccccc4C(C)C)c32)c1,-27%[70.6 µM],35µM*,i,63µM*,40µM*,40µM*,2%[86.2 µM],?
CC(=O)N1CCN(C[C@@H]2C=C(C)[C@H](Cc3nnc(-c4ccncc4)o3)C[C@H]2C(C)C)CC1,-5%[70.6 µM],-24%[174 µM],i,?,nt,nt,nt,nt
CNC(=O)c1cnc2c(c1)N(C(=O)Cc1ccc(C(C)C)cc1)CCC2,-15%[70.6 µM],?,i,?,nt,nt,nt,nt
CC(=O)Nc1ccc(-c2nnc3n2CCN(C(=O)c2ccc(Cl)cc2)C3)cc1,nt,-10%,nt,-1%,nt,nt,nt,nt
CCN1CCC(CCNC(=O)CCC[C@H]2NC[C@@H]3CC2CN(Cc2ccccc2)C3)CC1,-3%,i,i,14%,nt,nt,nt,nt
O=C(c1ccc(-n2ccnc2)cc1)N1CCC(c2[nH]ncc2-c2ccccc2)CC1,11µM*,?,i,-22%,22µM*,22µM*,16%,5%
Cc1ccc(Cl)cc1NC(=O)c1cnc(-c2ccccc2)nc1-c1ccncc1,?,?,i,-31%,?,?,39%,-24%
CN(C)c1ccc(C(=O)N2CCC3(CC2)N=C(c2ccc(Br)cc2)NO3)cc1,11µM*,-17%,i,?,19µM*,22µM*,0%,15µM*
CC(C)N(C)C(=O)Cn1ncc(N(C)CCc2ccccc2)cc1=O,0%,-16%,i,-3%,nt,nt,nt,nt
Cc1cnc(C(=O)N2CC[C@@H]3CN(Cc4ccccc4)[C@@H]3C2)cn1,nt,-6%,nt,1%,nt,nt,nt,nt
COc1ccccc1CNC(=O)C1CCc2ncc(-c3ccsc3)n2C1 (centres undefined),-21%,-14%,i,?,?,-28%,0%,12%
O=C(c1cc(F)ccc1F)N1CCCC(n2cc(-c3nc(-c4ccccc4)no3)nn2)C1 (centres undefined),11µM*,?,?,40µM*,19µM*,19µM*,?,17µM*
O=C(c1ccc2[nH]ccc2c1)N1CCCN(c2cc(-c3ccc(Br)cc3)[nH]n2)CC1,4.5µM*,32µM*,i,22µM*,24µM*,24µM*,-13%,19µM*
COCC1CN(C(C)=O)CC12CCN(C1CCN(C(C)=O)CC1)CC2 (centres undefined),-3%,-10%,i,-2%,nt,nt,nt,nt
CSc1ccc(-c2cccc(CN3CCC(NC(=O)C(C)C)CC3)c2)cc1,nt,-21%,nt,-26%,nt,nt,nt,nt
Cc1ccc(CN2CC(Oc3ccc(-c4noc(-c5cccnc5)n4)cc3)C2)o1,13µM*,?,i,?,19µM*,24µM*,?,22µM*
O=S(=O)(N[C@H]1CO[C@H]2[C@@H]1OC[C@@H]2Nc1nccc(-c2cccs2)n1)c1cccs1,10µM*,?,i,28µM*,22µM*,19µM*,0%,15µM*
CCOc1ccc(C(O)Cn2ccn3nc(-c4ccccc4C)cc3c2=O)cc1 (centres undefined),13µM*,?,i,35µM*,17µM*,?,0%,11µM*
C=CCNC(=O)[C@@H]1CCCN1[C@@H](C(=O)NC)c1ccccc1F,-2%[70.6 µM],-4%[174 µM],i,-3%[172 µM],nt,nt,nt,nt
O=C(NCCCn1ccnc1)c1nc(-c2ccccc2)cc2[nH]ccc12,?,?,i,?,?,?,3%[86.2 µM],-19%[86.2 µM]
COc1ccc(NC(=O)c2ccc(-c3nnc4ccc(NC(=O)C5CCC5)cn34)cc2)cc1,-30%,-4%,i,?,?,-29%,-19%,-23%
COc1ccc(S(=O)(=O)N2CCc3c(C(=O)Nc4cccc(C)c4)cccc32)cc1,?,?,i,18µM*,?,?,-11%,?
C[S+](=O)([O-])CCn1ncc2cc(OCc3cccc(-c4ccc(Cl)cc4)c3)ccc21,?,?,i,?,31µM*,31µM*,?,35µM*
CCOC(=O)C1(Cc2ccc(Cl)cc2)CCN(C(=O)c2cc(C)oc2C)CC1,13µM*,25µM*,i,20µM*,22µM*,22µM*,-6%,19µM*
SMILES,hNpr1 antagonist,3T3 cytotox,FLuc inh,HEK293 tox,Npr1 antag conf,NPR2 antag,FLuc counter,GloSensor cGMP
O=C1NC(=NC2CCCC2)C2(CCN(CC3CCCCC3)CC2)N1c1cc(F)cc(F)c1,nt,-13%,nt,-23%,nt,nt,nt,nt
O=C(Nc1cccc(Cl)c1)C1CCN(c2cc(C(F)(F)F)ncn2)CC1,?,?,i,?,24µM*,?,5%,?
O=C1CCC(CNC(=O)c2nc(-c3ccccc3)cc3[nH]ccc23)N1 (centres undefined),-6%[70.6 µM],?,i,-5%[172 µM],nt,nt,nt,nt
CC(C)c1ccc(C(=O)N2CCC(Cc3nc(-c4ccc(F)cc4)no3)CC2)cc1,1.4µM*,?,i,?,1.4µM*,1.7µM*,0%,1.4µM*
Cc1nn2c(c1-c1ccccc1-c1ccccc1)N(Cc1cccc(O)c1)CCC2,2.2µM*,?,i,?,3.1µM*,5µM*,-1%[86.2 µM],3.5µM*
O=C(NCC1CC1)C1CCCN1C(=O)c1cccc(-c2ccccn2)c1 (centres undefined),nt,-7%,nt,1%,nt,nt,nt,nt
COc1ccc(C2(C(=O)N3CC(CO)C4(CCNCC4)C3)CC2)cc1 (centres undefined),nt,-9%,nt,-4%,nt,nt,nt,nt
O=C(CN1C(=O)COc2ccc(C(=O)COc3cccc(F)c3)cc21)NCc1ccc2c(c1)OCO2,-18%,-5%,i,-16%,nt,nt,nt,nt
O=C(C1CCCN1C(=O)c1ccccc1)N1CCC(N2Cc3ccccc3C2=O)CC1 (centres undefined),nt,4%,nt,3%,nt,nt,nt,nt
CCOC(=O)c1ccc(NC(=O)Cn2c(N3CCC(C)CC3)nc(C)cc2=O)cc1,14µM*,?,i,?,22µM*,19µM*,4%,22µM*
COc1ccccc1-c1nc(C(=O)NCc2ccc3c(c2)OCO3)n2ccncc12,-16%,-22%,i,?,nt,nt,nt,nt
O=C(c1ccncc1)N1CC2CCC(C1)N2Cc1ccc(-c2ccccc2)cc1,?,?,i,?,4.3µM*,5.4µM*,-3%,4.8µM*
O=C(NC1CN(c2ccnc3ccnn23)C1)c1ccccc1F,nt,?,nt,-24%,nt,nt,nt,nt
